The values that follow come from PubChem BioAssay AID1671202 (University of Kansas High Throughput Screening Laboratory, 2021).

In all, about 190,000 compounds went through this assay and about 6,900 (3.6%) were called active. Rule as the data show it: active = inhibition above about 50%; inactive = the rest. For the sample, actives were picked, then their nearest neighbours and some compounds at random.

Huntingtin (Homo sapiens), sequence (P42858 whole entry, looked up, stated change not applied): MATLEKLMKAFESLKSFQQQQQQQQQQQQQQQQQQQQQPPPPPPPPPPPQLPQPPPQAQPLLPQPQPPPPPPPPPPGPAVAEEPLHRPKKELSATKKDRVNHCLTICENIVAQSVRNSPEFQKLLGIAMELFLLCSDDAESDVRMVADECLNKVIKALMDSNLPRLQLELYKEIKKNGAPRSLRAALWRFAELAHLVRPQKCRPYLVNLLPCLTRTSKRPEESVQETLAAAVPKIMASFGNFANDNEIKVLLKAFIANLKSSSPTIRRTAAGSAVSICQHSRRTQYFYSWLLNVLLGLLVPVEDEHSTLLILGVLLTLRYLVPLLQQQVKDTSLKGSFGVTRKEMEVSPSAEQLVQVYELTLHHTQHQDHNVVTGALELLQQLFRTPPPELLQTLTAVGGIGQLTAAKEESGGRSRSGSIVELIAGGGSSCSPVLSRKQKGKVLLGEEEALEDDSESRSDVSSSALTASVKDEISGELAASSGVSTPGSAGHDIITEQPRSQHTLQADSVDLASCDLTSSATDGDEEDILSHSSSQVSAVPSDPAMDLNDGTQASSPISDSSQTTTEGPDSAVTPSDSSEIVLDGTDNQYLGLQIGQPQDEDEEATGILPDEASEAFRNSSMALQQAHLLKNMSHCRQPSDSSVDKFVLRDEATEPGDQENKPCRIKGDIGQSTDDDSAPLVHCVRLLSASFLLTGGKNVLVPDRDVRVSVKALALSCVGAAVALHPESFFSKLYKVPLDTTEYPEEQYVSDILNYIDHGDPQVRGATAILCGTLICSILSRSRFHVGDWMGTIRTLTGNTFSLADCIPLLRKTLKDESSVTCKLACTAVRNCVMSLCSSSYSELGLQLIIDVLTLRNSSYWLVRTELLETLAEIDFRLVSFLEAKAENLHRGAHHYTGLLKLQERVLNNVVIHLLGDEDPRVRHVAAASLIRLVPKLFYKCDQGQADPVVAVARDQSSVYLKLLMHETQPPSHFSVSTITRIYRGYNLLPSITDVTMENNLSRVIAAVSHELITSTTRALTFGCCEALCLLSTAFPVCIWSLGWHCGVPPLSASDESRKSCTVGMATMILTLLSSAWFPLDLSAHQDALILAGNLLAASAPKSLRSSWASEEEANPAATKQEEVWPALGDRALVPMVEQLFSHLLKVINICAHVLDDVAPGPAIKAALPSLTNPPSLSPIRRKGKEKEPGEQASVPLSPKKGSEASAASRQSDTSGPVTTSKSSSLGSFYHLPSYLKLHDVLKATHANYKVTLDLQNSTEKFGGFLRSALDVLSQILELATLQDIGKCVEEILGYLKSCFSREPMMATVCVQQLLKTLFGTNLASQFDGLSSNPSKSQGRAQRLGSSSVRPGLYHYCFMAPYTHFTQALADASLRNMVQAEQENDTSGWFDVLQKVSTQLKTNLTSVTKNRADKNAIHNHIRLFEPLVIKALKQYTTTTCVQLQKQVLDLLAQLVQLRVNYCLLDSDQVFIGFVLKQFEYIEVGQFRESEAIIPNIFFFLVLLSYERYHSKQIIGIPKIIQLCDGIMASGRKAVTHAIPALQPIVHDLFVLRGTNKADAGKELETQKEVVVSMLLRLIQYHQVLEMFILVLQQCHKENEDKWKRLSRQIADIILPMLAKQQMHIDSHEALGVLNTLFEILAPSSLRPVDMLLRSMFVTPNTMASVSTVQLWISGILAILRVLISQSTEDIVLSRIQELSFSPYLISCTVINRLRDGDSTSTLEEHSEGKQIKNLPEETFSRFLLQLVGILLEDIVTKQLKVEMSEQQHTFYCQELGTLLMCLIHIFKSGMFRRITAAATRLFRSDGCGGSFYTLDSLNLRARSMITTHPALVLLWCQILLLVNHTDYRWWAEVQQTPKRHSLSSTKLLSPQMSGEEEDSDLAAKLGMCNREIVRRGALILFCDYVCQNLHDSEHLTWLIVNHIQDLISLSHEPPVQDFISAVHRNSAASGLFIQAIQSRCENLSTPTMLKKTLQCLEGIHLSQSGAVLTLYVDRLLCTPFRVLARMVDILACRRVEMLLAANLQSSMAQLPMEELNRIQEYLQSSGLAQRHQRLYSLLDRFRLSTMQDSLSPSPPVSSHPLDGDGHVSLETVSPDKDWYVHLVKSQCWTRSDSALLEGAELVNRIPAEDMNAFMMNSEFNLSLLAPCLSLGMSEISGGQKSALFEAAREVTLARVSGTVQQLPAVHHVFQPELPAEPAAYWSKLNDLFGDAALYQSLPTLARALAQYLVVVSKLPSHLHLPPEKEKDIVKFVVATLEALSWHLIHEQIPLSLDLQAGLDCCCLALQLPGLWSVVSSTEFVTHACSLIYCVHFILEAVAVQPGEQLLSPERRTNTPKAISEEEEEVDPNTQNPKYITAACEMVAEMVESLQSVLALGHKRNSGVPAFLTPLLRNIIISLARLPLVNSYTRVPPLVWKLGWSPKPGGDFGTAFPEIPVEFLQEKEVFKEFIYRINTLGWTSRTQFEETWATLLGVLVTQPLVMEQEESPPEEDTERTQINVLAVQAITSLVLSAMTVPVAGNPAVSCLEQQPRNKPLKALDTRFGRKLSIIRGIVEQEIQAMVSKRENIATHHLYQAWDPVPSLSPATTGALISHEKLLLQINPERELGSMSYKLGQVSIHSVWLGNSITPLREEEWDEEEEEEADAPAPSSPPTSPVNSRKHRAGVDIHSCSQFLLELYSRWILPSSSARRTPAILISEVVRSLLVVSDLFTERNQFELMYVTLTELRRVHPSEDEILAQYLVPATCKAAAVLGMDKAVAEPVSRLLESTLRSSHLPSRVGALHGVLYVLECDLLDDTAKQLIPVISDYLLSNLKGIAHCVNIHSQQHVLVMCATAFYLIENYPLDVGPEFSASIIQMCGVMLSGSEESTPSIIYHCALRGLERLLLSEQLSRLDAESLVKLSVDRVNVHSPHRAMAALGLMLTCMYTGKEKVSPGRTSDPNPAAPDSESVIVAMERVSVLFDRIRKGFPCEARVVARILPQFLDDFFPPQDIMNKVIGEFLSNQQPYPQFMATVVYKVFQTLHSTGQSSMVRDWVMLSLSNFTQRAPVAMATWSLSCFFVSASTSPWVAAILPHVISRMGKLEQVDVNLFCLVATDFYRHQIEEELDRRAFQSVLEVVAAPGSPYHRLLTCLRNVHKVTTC

This experiment has as its target Huntingtin (Homo sapiens) (UniProt P42858). The experiment can be described thus: mutant huntingtin-calmodulin interaction inhibitors – biochemical, AlphaScreen, primary screen (AID 1671202).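 Also: 0% = both proteins with DMSO and 100% = one protein alone.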 Conditions: AlphaScreen His-mHTT/GST-CaM binding, luminescence; at 15 µM, hits give high values.
A word on the inhibition: it is the drop in the measured response relative to a control, in per cent. Consider `COc1ccc(OC)c(CN2CCc3nc(N4CCOCC4)ncc3C2)c1`, for which the inhibition is 13.8% (inactive). The result for `COc1ccccc1NC(=O)c1cc(S(=O)(=O)NCc2ccccc2Cl)ccc1F` reads -3% (inactive). The result for `Brc1ccc(CNC23CN4CN(CN(C4)C2)C3)cc1` reads 2% (inactive); that for `COc1ccc2nc(SCC(=O)NCc3cccs3)[nH]c2c1`, -2% (inactive). With `COc1cc(CN2CCCN(C)CC2)c([N+](=O)[O-])cc1OC` the figure was -0.1% (inactive); with `Oc1ccc(Cl)cc1C1CC(c2ccccc2)=NC2(CCNCC2)N1` (stereo unspecified), 7.96% (inactive); with `COc1cc(OC)c2c(c1C(CCN1CCCCC1)c1ccc(N(C)C)cc1)OC(=O)CC2c1ccc(N(C)C)cc1` (stereo unspecified), 76.8% (active).

Consider `CC(=O)N1CCc2cc(Br)cc(S(=O)(=O)NCCc3ccccc3)c21`, for which the inhibition was 20% (inactive). The result for `COc1ccccc1-n1c(C)nc2cc(C(=O)NCc3cccnc3)ccc21` reads 0% (inactive); that for `O=S(=O)(c1cc(Br)ccc1Br)N1CCOCC1`, -4% (inactive); that for `CSC1=C(C#N)C(c2cccs2)CC(=O)N1` (stereo unspecified), -7.7% (inactive). With `COc1cccc(C=C2Oc3c(ccc4c3CN(Cc3cc(OC)c(OC)c(OC)c3)CO4)C2=O)c1` the figure was 56.5% (active); with `CCc1cccc(NC(=O)N2CCc3c(c(-c4nc(C)no4)nn3C)C2)c1`, 53.9% (active). With `COCCc1noc(COC2CCCN(C(=O)c3ccccn3)C2)n1` (stereo unspecified) the figure was -8.61% (inactive); with `O=C(CSCc1ccccc1Cl)NC1CCCCC1`, -5.4% (inactive); with `Cc1nnc(NC(=O)CSc2nc(C(C)C)ccc2C#N)s1`, -5% (inactive).

On to `Cc1ccc(C(=O)NCC2CCCN(S(=O)(=O)c3ccc(F)cc3F)C2)cc1` (stereo unspecified), for which the inhibition is -3.67% (inactive). With `Cc1ccc(Sc2nccnc2N2CCC(C(=O)N3CCN(C)CC3)CC2)cc1` the figure was 10.6% (inactive). With `COc1ccc2c(c1)c(=O)oc1c(C)c(OCc3ccc(C(=O)O)o3)ccc12` the figure was 4% (inactive); with `c1ccc(CSc2nnc(-c3ccco3)c(-c3ccco3)n2)cc1`, 85% (active); with `Cc1nc(-n2cccc2)sc1C(=O)NCc1cc(-c2ccco2)on1`, -1.3% (inactive). With `CCC1CO/C(=C(\C(=C(Cl)Cl)N2CCOCC2)[N+](=O)[O-])N1` (stereo unspecified) the figure was -5% (inactive); with `O=C1OC(/C=C/c2cccc(Cl)c2Cl)=NC/1=C\c1cccc([N+](=O)[O-])c1`, 1% (inactive); with `COc1ccccc1NC(CNS(=O)(=O)c1ccc(Cl)cc1)c1ccccc1` (stereo unspecified), 64% (active). For `COc1cccc(C2C3=C(Nc4c2c(=O)n(C)c(=O)n4C)c2ccccc2C3=O)c1OC` (stereo unspecified), the inhibition was 27% (inactive). Turning to `CCOc1ccccc1NC(=O)N1CCC(N2CCN(Cc3ccccc3)C2=O)CC1`, the inhibition is 4.68% (inactive).

For `Cn1cc(C2=CCN(S(=O)(=O)c3cccc(Cl)c3)CC2)c2cccnc21`, the inhibition was 0.52% (inactive). With `O=C(C[C@H]1C(=O)N(c2ccc(F)c(F)c2)C[C@@H]1Cc1ccccc1)Nc1ccccc1` the figure was 52.3% (active). Turning to `Cc1cc(C)c(S(=O)(=O)N2CCCC2C(=O)NCCc2csc(C)n2)c(C)c1` (stereo unspecified), the inhibition is -2.4% (inactive). `COc1ccc2nc3sc(C(=O)N(C)c4cccc(C)c4)cc3cc2c1`: the inhibition was 5% (inactive). With `CCOc1ccc(CN2C(=O)CCC2(C)C(=O)NC2CCCC(C)C2C)cc1` (stereo unspecified) the figure was -9% (inactive). The result for `Cc1ccc2occ(C3Nc4cc(C)c(C)cc4NC4=C3C(=O)CC(C)(C)C4)c(=O)c2c1` (stereo unspecified) reads 19% (inactive); that for `CN(C)c1ccc(C(=O)N2CCCC(c3ccnc(Nc4cccc(F)c4)n3)C2)cc1` (stereo unspecified), 80.1% (active); that for `N#CC1=C(N)N2CCN3C(N)=C(C#N)C1(c1ccccc1)C23c1ccccc1` (stereo unspecified), 21% (inactive). Consider `Cc1nc(-c2cccs2)c(CCC(=O)Nc2cccc3cccnc23)s1`, for which the inhibition was 8.1% (inactive). With `CCc1ccccc1NC(=O)NCCNc1cc(-n2nc(C)cc2C)nc(C)n1` the figure was -5.7% (inactive); with `O=C(CCS(=O)(=O)c1ccc(Br)s1)Nc1ccc(F)cc1`, -1% (inactive). Take `O=c1[nH]c(SCc2ccccc2)nnc1-c1ccccc1`: the inhibition is -3% (inactive).

Regarding `O=c1c(Cl)c(N2CCCC2)cnn1-c1ccccc1`, the inhibition is -0.3% (inactive). With `COc1cccc(CN2CCc3nc(N4CCN(c5ccc(F)cc5)CC4)ncc3C2)c1` the figure was -4.69% (inactive); with `COc1ccc2oc(=O)c(-c3csc(Nc4cccc(C(C)=O)c4)n3)cc2c1`, 2% (inactive).

For `CN1CCN(c2cc(C(=O)O)c3cc(F)ccc3n2)CC1`, the inhibition was 3.5% (inactive). The result for `COc1cc(NCCCCN2C(=O)c3ccccc3C2=O)c2nccc(C)c2c1` reads 4% (inactive). On to `COc1ccc(/C=C/C(=O)Nc2c3c(nn2-c2ccccc2C)CSC3)cc1OC`, for which the inhibition is 29% (inactive). With `CC(=O)Nc1ccc(S(=O)(=O)N2CCN(C3CCCCCCC3)CC2)cc1` the figure was 2% (inactive); with `CC1(C)c2ccccc2N(CCO)C12C=Cc1cc([N+](=O)[O-])ccc1O2` (stereo unspecified), 62% (active).

As for `Cc1ccc(C(=O)N2CCN(c3ccccc3)CC2)cc1`, the inhibition was 0.5% (inactive). In the case of `CC1CCN(CCNC(=O)CN2C(=O)C3CCCN3C(=O)c3ccc(F)cc32)CC1` (stereo unspecified), the inhibition was 1.11% (inactive). Regarding `Oc1cccc(N=Cc2cc(Cl)cc(Cl)c2O)c1`, the inhibition is 98% (active). The result for `O=C1CCCC2=C1C(c1cccc([N+](=O)[O-])c1)C1C(=O)c3ccccc3C1=N2` (stereo unspecified) reads 10% (inactive); that for `O=C1CC(c2ccccc2Cl)=Nc2ccccc2N1`, 5% (inactive); that for `CCc1onc(C)c1C1CCCN1Cc1cc(Br)ccc1F` (stereo unspecified), -71.3% (inactive). Consider `CC(C)C[C@@H](COCc1ccc(Cl)cc1)N1CCN(C(=O)c2ccc(Cl)cc2Cl)CCC1=O`, for which the inhibition was 86% (active). Regarding `CC(=O)NC1CCN(c2ccccc2C(=O)N(C)C2CCCCC2)CC1`, the inhibition was 11.4% (inactive). The result for `CCS(=O)(=O)NCc1nnnn1-c1ccc(F)c(F)c1` reads -8.6% (inactive); that for `O=C(NCc1ccc(F)cc1)C1CCN(c2cnn(Cc3ccccc3)c(=O)c2)CC1`, 2.29% (inactive).

As to `COc1ccc(OC)c(Nc2ncc3c(n2)CCN(Cc2ccccc2)C3)c1`, the inhibition is 10.5% (inactive). Turning to `Cc1ccc(S(=O)(=O)N2CCCC(C)(C(=O)NCc3ccccc3C)C2)cc1` (stereo unspecified), the inhibition is 13% (inactive). The result for `COc1ccc(C2CC(C(F)(F)F)n3ncc(C(=O)Nc4cc(C)ccc4C)c3N2)cc1OC` (stereo unspecified) reads 27% (inactive); that for `O=C(c1ncn[nH]1)N1CCN(Cc2ccccc2)CC1`, 90.3% (active); that for `COc1ccc(C2=N/C(=C\c3ccc(Cl)cc3)C(=O)O2)cc1OC`, -4% (inactive).
